# Measured values from the supplement of paper PMC7595190.
# Unmarked numbers belong to inactive results.
# Columns and labels:
# [1] = system: CMK; experiment: CellTox Green cytotoxicity fluorescence relative to DMSO vehicle (fold of vehicle RFU); higher = more cell death (loss of membrane integrity), active = 2 or more
# In short: (§1)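 Single compounds from the Selleckchem apoptosis library were applied at final 0.01, 0.1 and 1 µM (0.1% DMSO vehicle) to MV4-11, CMK and Kasumi-1 cells seeded at 4.0 × 10^4 cells per well with CellTox Green reagent. After incubation at 37 °C, 5% CO2, fluorescence was read at 24, 48 and 72 h. Cytotoxicity, meaning loss of membrane integrity, is shown as fold of the DMSO vehicle signal.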
# [2] = system: Kasumi-1; experiment: as above
# In short: as §1
SMILES,"CellTox Green cytotoxicity fluorescence ([1]; 0.01 µM, 24 h)","CellTox Green cytotoxicity fluorescence ([1]; 0.01 µM, 48 h)","CellTox Green cytotoxicity fluorescence ([1]; 0.01 µM, 72 h)","CellTox Green cytotoxicity fluorescence ([1]; 0.1 µM, 24 h)","CellTox Green cytotoxicity fluorescence ([1]; 0.1 µM, 48 h)","CellTox Green cytotoxicity fluorescence ([1]; 0.1 µM, 72 h)","CellTox Green cytotoxicity fluorescence ([1]; 1 µM, 24 h)","CellTox Green cytotoxicity fluorescence ([1]; 1 µM, 48 h)","CellTox Green cytotoxicity fluorescence ([1]; 1 µM, 72 h)","CellTox Green cytotoxicity fluorescence ([2]; 0.01 µM, 24 h)","CellTox Green cytotoxicity fluorescence ([2]; 0.01 µM, 48 h)","CellTox Green cytotoxicity fluorescence ([2]; 0.01 µM, 72 h)","CellTox Green cytotoxicity fluorescence ([2]; 0.1 µM, 24 h)","CellTox Green cytotoxicity fluorescence ([2]; 0.1 µM, 48 h)","CellTox Green cytotoxicity fluorescence ([2]; 0.1 µM, 72 h)","CellTox Green cytotoxicity fluorescence ([2]; 1 µM, 24 h)","CellTox Green cytotoxicity fluorescence ([2]; 1 µM, 48 h)","CellTox Green cytotoxicity fluorescence ([2]; 1 µM, 72 h)"
CN[C@@H]1C[C@H]2O[C@@](C)([C@@H]1OC)n1c3ccccc3c3c4c(c5c6ccccc6n2c5c31)C(=O)NC4 [Staurosporine],0.96,0.998,1.07,1.01,1.29,1.4,1.1,1.45,1.29,0.984,1.18,1.24,1.08,1.54,1.74,1.67,2.08 (active),2.12 (active)
COc1ccc2c(c1)/C(=C/c1cnc[nH]1)C(=O)N2,0.911,0.923,1.04,0.922,0.924,1.05,0.934,0.914,0.881,0.934,0.941,0.971,0.976,0.981,0.966,0.881,0.948,0.963
O=c1[nH]c2ccccc2n1C1CCN(Cc2ccc(-c3[nH]c4cc5ncnc5cc4nc3-c3ccccc3)cc2)CC1,1.02,0.991,0.913,0.983,0.97,0.906,0.966,0.967,0.949,0.972,0.961,0.96,0.969,0.99,0.958,1.08,1.29,1.35
Cc1cc2c(C(C)C)c(O)c(O)c(C=O)c2c(O)c1-c1c(C)cc2c(C(C)C)c(O)c(O)c(C=O)c2c1O,0.986,0.967,0.952,0.998,0.982,0.961,0.986,0.979,0.85,0.96,0.957,0.955,0.99,0.973,0.975,0.98,0.966,0.978
CC1=C(O)C(=O)C=C2C1=CC=C1[C@@]2(C)CC[C@@]2(C)[C@@H]3C[C@](C)(C(=O)O)CC[C@]3(C)CC[C@]12C [Celastrol],0.959,0.961,0.98,0.946,0.94,0.932,2.38 (active),3.09 (active),2.25 (active),0.916,0.923,0.903,0.954,0.962,0.952,1.23,1.43,1.47
COc1cc(C)[nH]c(=O)c1CNC(=O)c1c(C)n([C@H](C)C2CCOCC2)c2ccccc12,0.942,0.948,0.965,0.936,0.944,0.919,0.949,0.973,0.965,0.935,0.952,0.966,0.97,0.948,0.954,1.03,0.982,0.976
O=C(O)C(=O)c1cn(Cc2ccccc2)c2ccc(-c3ccc(OC(F)(F)F)cc3)cc12 [Tiplaxtinin],1.02,1.01,1,1.01,1.02,0.987,0.968,0.972,0.943,1.02,1.01,1.03,1.02,1.02,1.03,0.968,0.983,0.973
Cn1c(COP(=O)(NCCBr)NCCBr)cnc1[N+](=O)[O-],0.974,0.98,0.991,0.972,0.996,1.07,0.975,1.24,1.89,1.03,0.968,0.958,0.962,0.956,0.952,0.977,0.974,0.977
CC[C@H](C)[C@@H]([C@@H](CC(=O)N1CCC[C@H]1[C@H](OC)[C@@H](C)C(=O)N[C@H](C)[C@@H](O)c1ccccc1)OC)N(C)C(=O)[C@@H](NC(=O)[C@@H](NC)C(C)C)C(C)C [Monomethyl auristatin E],1.24,1.82,1.43,1.52,2.24 (active),1.56,1.97,2.64 (active),1.78,1.06,1.27,1.44,1.17,1.42,1.53,1.31,1.56,1.62
COc1cc([C@@H]2c3cc4c(cc3[C@H](O)[C@H]3COC(=O)[C@@H]23)OCO4)cc(OC)c1OC [Picropodophyllin],0.955,0.958,0.973,1.06,1.23,1.08,1.34,2.12 (active),1.58,0.945,0.978,0.997,0.993,0.999,1.06,1.16,1.35,1.48
